# Results published in the supplement of paper PMC8728848.
# The full list was thinned out, with the strongest signals kept by preference.
# B1: Mincle (Bos taurus) (protein)
# chain: MNSSTSPASQTERRCFSFQLFSWAIAGTSILLLSACFITRCVVTYSIFQLCDEKKFQPPGDSMELSCYNDGSGSVKNCCPLKWFHFQSSCYLFSPDTMSWRASLKNCSSMGAHLVVINTQEEQEFLYYTKPRKKEFYIGLTDQVTEGQWQWVDGTPFTKSLSFWDAGEPNNLVIVEDCATIRDSSNPRQNWNDVPCFFNMFRVCEMPERKI
# Key:
# Test in all cases: glycan array binding signal (z-score within array); higher = stronger binding
# Conditions in all cases: glycan notation: IUPAC condensed, linker removed
# [1] = target: Gal6P(b1-4)GlcNAc
# In short: (§1)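 Glycan array data were curated from 3228 arrays in the Consortium for Functional Glycomics database and kept only where the protein sequence was available. Glycan names were converted to IUPAC-condensed notation, and columns mapping to the same glycan were averaged. The binding signal is a within-array Z-score, averaged across arrays of the same protein sequence at different concentrations or buffers and across linkers. Negative Z-scores can be read as non-binding.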
# [2] = target: GalNAc(a1-3)Gal
# In short: as §1
# [3] = target: GalNAc(a1-3)GalNAc
# In short: as §1
# [4] = target: GalNAc(b1-4)GlcNAc
# In short: as §1
# [5] = target: GlcNAc(a1-4)Gal(b1-4)GlcNAc(b1-3)Gal(b1-4)GlcNAc(b1-3)Gal(b1-4)GlcNAc
# In short: as §1
# [6] = target: GlcNAc(b1-3)Gal(b1-4)GlcNAc(b1-2)[GlcNAc(b1-3)Gal(b1-4)GlcNAc(b1-6)]Man(a1-6)[GlcNAc(b1-3)Gal(b1-4)GlcNAc(b1-2)Man(a1-3)]Man(b1-4)GlcNAc(b1-4)GlcNAc
# In short: as §1
# [7] = target: GlcNAc(b1-3)Gal(b1-4)GlcNAc(b1-3)Gal(b1-4)GlcNAc
# In short: as §1
# [8] = target: GlcNAc(b1-3)Gal(b1-4)GlcNAc(b1-3)Gal(b1-4)GlcNAc(b1-3)Gal(b1-4)GlcNAc(b1-2)Man(a1-3)[GlcNAc(b1-3)Gal(b1-4)GlcNAc(b1-3)Gal(b1-4)GlcNAc(b1-3)Gal(b1-4)GlcNAc(b1-2)Man(a1-6)]Man(b1-4)GlcNAc(b1-4)[Fuc(a1-6)]GlcNAc
# In short: as §1
# [9] = target: GlcNAc(b1-3)Gal(b1-4)GlcNAc(b1-3)[GlcNAc(b1-3)Gal(b1-4)GlcNAc(b1-3)]GalNAc
# In short: as §1
# [10] = target: GlcNAc(b1-3)[GlcNAc(b1-4)][GlcNAc(b1-6)]GlcNAc
# In short: as §1
# [11] = target: GlcNAc(b1-3)[GlcNAc(b1-6)]GalNAc
# In short: as §1
# [12] = target: GlcNAc(b1-4)GlcNAc(b1-4)GlcNAc
# In short: as §1
# [13] = target: Kdn(a2-3)Gal(b1-3)GlcNAc
# In short: as §1
# [14] = target: Man(a1-2)Man(a1-2)Man(a1-3)Man
# In short: as §1
# [15] = target: Man(a1-2)Man(a1-2)Man(a1-6)[Man(a1-3)]Man
# In short: as §1
# [16] = target: Man(a1-2)Man(a1-3)Man
# In short: as §1
# [17] = target: Man(a1-2)Man(a1-3)[Man(a1-2)Man(a1-6)]Man
# In short: as §1
# [18] = target: Man(a1-2)Man(a1-3)[Man(a1-2)Man(a1-6)]Man(a1-6)[Man(a1-2)Man(a1-2)Man(a1-3)]Man
# In short: as §1
# [19] = target: Man(a1-2)Man(a1-6)[Man(a1-3)]Man(a1-6)[Man(a1-2)Man(a1-2)Man(a1-3)]Man(b1-4)GlcNAc(b1-4)GlcNAc
# In short: as §1
# [20] = target: Man(a1-3)[Man(a1-6)]Man
# In short: as §1
# [21] = target: Man(a1-3)[Man(a1-6)]Man(a1-6)[Man(a1-2)Man(a1-3)]Man(b1-4)GlcNAc(b1-4)GlcNAc
# In short: as §1
# [22] = target: Neu5Ac(a2-3)Gal(b1-3)GalNAc(b1-4)Gal(b1-4)Glc
# In short: as §1
# [23] = target: Neu5Ac(a2-3)Gal(b1-3)GlcNAc6S
# In short: as §1
# [24] = target: Neu5Ac(a2-3)Gal(b1-3)[GlcNAc(b1-6)]GalNAc
# In short: as §1
# [25] = target: Neu5Ac(a2-3)Gal(b1-3)[Neu5Ac(a2-6)]GalNAc
# In short: as §1
# [26] = target: Neu5Ac(a2-3)Gal(b1-4)GlcNAc(b1-2)Man(a1-3)[GlcNAc(b1-4)][Neu5Ac(a2-3)Gal(b1-4)GlcNAc(b1-2)Man(a1-6)]Man(b1-4)GlcNAc(b1-4)GlcNAc
# In short: as §1
# [27] = target: Neu5Ac(a2-3)Gal(b1-4)GlcNAc(b1-3)Gal(b1-3)GlcNAc
# In short: as §1
# [28] = target: Neu5Ac(a2-3)Gal(b1-4)GlcNAc(b1-3)Gal(b1-4)GlcNAc(b1-3)Gal(b1-4)GlcNAc(b1-2)Man(a1-3)[Neu5Ac(a2-3)Gal(b1-4)GlcNAc(b1-3)Gal(b1-4)GlcNAc(b1-3)Gal(b1-4)GlcNAc(b1-2)Man(a1-6)]GalNAc
# In short: as §1
# [29] = target: Neu5Ac(a2-3)Gal(b1-4)[Fuc(a1-3)]GlcNAc(b1-6)[Gal(b1-3)]GalNAc
# In short: as §1
# [30] = target: Neu5Ac(a2-6)Gal(b1-4)GlcNAc(b1-2)Man(a1-3)[Neu5Ac(a2-6)Gal(b1-4)GlcNAc(b1-2)Man(a1-6)]Man(b1-4)GlcNAc(b1-4)[Fuc(a1-6)]GlcNAc
# In short: as §1
# [31] = target: Neu5Ac(a2-6)Gal(b1-4)GlcNAc(b1-2)Man(a1-6)Man(b1-4)GlcNAc(b1-4)GlcNAc
# In short: as §1
# [32] = target: Neu5Ac(a2-6)Gal(b1-4)GlcNAc(b1-6)GalNAc
# In short: as §1
binder,measurement,setting,value
B1,glycan array binding signal (z-score),[1],-0.035
same,glycan array binding signal (z-score),[2],-1.18
same,glycan array binding signal (z-score),[3],0.166
same,glycan array binding signal (z-score),[4],-0.149
same,glycan array binding signal (z-score),[5],0.104
same,glycan array binding signal (z-score),[6],1.42
same,glycan array binding signal (z-score),[7],-0.57
same,glycan array binding signal (z-score),[8],-0.142
same,glycan array binding signal (z-score),[9],0.084
same,glycan array binding signal (z-score),[10],5.17
same,glycan array binding signal (z-score),[11],0.888
same,glycan array binding signal (z-score),[12],-0.899
same,glycan array binding signal (z-score),[13],0.033
same,glycan array binding signal (z-score),[14],6.56
same,glycan array binding signal (z-score),[15],4.79
same,glycan array binding signal (z-score),[16],3.01
same,glycan array binding signal (z-score),[17],7.29
same,glycan array binding signal (z-score),[18],3.54
same,glycan array binding signal (z-score),[19],0.474
same,glycan array binding signal (z-score),[20],6.16
same,glycan array binding signal (z-score),[21],3.43
same,glycan array binding signal (z-score),[22],-1.13
same,glycan array binding signal (z-score),[23],1.11
same,glycan array binding signal (z-score),[24],-0.595
same,glycan array binding signal (z-score),[25],-0.943
same,glycan array binding signal (z-score),[26],0.061
same,glycan array binding signal (z-score),[27],0.02
same,glycan array binding signal (z-score),[28],4.3
same,glycan array binding signal (z-score),[29],0.16
same,glycan array binding signal (z-score),[30],0.527
same,glycan array binding signal (z-score),[31],0.271
same,glycan array binding signal (z-score),[32],0.439
